# According to PubChem BioAssay:
# Calls of active or inactive are those of the source.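 Rule for the calls, unless noted: active = fluorescence slope after compound addition differing from the mean of all screened samples at 99.7% confidence, in either direction; inactive = the rest.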
# Assays:
# [1] = inhibitors of TNFa-induced NFkB p65 translocation, primary screen, imaging, HUVEC, MLSMR starter and 10KST1 sets (AID 438;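 active = inhibition above 20% together with a positive visual image hit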;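 note: compound added about 3h40 before a 20 min TNFalpha stimulation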;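 for inhibition: signal is the nuclear over cytoplasmic p65 intensity ratio per well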); details: HUVEC TNFa-induced p65 nuclear translocation; cell count: measured here: nuclei count (cytotoxicity indicator), at 2.08 µM; inhibition: at 2 µM, stronger effect = higher value, 0% TNFa-plus-vehicle, 100% no-TNFa wells
# [2] = inhibitors of mutant huntingtin aggregation, primary screen, imaging, exon1htt(103Q)mCFP cells, high-content imaging (AID 483;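 active = visual image review flags a hit and inhibition of aggregation exceeds 20%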;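 note: compound exposure lasted 3 days before fixation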;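 for nuclei count: percent of the per-plate median nuclei count of sample wells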); details: exon1htt(103Q)mCFP cell line, aggregate imaging, at 2 µM; inhibition of aggregation: stronger effect = higher value; nuclei count: measured here: cell count, toxicity
# [3] = inhibitors of E-selectin induction by TNFa, primary screen, imaging, HUVEC, immunofluorescence, MLSMR starter and 10KST1 sets (AID 487;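 active = visually confirmed hit in the image check and inhibition above 20%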;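 for inhibition: signal is fraction of cell area covered by stained E-selectin grains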;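 for nuclei count: 100% = median nuclei count of all wells on the same plate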); details: HUVEC TNFalpha-induced E-selectin immunofluorescence imaging, at 2 µM; inhibition: stronger effect = higher value; nuclei count: measured here: cell number, toxicity
# [4] = target: Voltage-gated potassium channel subunit beta-2 (Rattus norvegicus) (UniProt P62483); assay: KvBeta enzyme negative modulators, primary screen, biochemical, NADPH fluorescence (AID 622;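 active = fluorescence slope higher than the sample average by over 3 SD, cut at about -0.22 in these data, passing the limit was not always enough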;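 note: slope of raw intensity against log time taken from 70 to 1610 s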); details: recombinant KvBeta, 4-cyanobenzaldehyde reduction, at 10 µM, stronger effect = higher value
# [5] = target: Voltage-gated potassium channel subunit beta-2 (Rattus norvegicus) (UniProt P62483); assay: KvBeta positive modulators, primary screen, biochemical, NADPH fluorescence (AID 623;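 active = NADPH fluorescence slope more negative than the mean of all samples by about 3 SD, 99.7% confidence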;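 note: fluorescence intensity change per second fitted from 20 to 320 s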); details: Recombinant KvBeta, NADPH fluorescence decrease slope, 10 min; at 10 µM; stronger effect = lower value
# [6] = target: Alpha-2C adrenergic receptor (Homo sapiens) (UniProt P18825); assay: modulators of alpha2C/GIRK thallium flux, primary screen, cell-based, HEK293 alpha2C/GIRK1/2 (AID 624); details: thallium flux BTC fluorescence, at 10 µM, actives lie on both sides;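 note: slope of fluorescence ratio to pre-addition baseline per second over 15 to 24 s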
# [7] = inhibitors of Sendai virus-induced IRF3 signaling, primary screen, TLR/RLR signaling modifier project, cell-based, Sendai virus stimulus, luciferase, 10K MLSCN set (AID 602276;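 active = inhibition at or above 50% at 10 µM; inactive = inhibition below 50%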;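 note: firefly luciferase from ISG56 promoter only with Renilla not read in this screen; 0% = Sendai virus plus DMSO and 100% = medium plus DMSO without virus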); details: HEK293 RL24 IRF3 luciferase reporter, at 10 µM, stronger effect = higher value
# [8] = inhibitors of poly I:C-induced TLR3 signaling, primary screen, cell-based, poly I:C stimulus, luciferase, 10K MLSCN set (AID 602277;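 active = inhibition of the reporter signal at or above 50%; inactive = inhibition below 50%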); details: HEK293-TLR3 RL24 IRF3 luciferase reporter, at 10 µM, stronger effect = higher value
# Sequence of Alpha-2C adrenergic receptor (Homo sapiens) (P18825 whole entry, looked up): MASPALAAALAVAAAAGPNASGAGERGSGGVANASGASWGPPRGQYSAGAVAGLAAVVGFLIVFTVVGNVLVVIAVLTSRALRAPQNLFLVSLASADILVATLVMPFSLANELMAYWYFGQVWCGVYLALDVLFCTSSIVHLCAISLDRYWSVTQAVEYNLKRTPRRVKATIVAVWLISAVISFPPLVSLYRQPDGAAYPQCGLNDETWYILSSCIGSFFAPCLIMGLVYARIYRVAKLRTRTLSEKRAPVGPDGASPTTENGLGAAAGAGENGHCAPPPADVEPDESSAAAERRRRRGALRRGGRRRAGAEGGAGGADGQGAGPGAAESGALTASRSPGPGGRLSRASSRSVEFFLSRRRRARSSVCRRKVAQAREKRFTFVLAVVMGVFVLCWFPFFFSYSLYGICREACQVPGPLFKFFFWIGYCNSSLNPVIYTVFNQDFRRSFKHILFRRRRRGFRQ
# Sequence of Voltage-gated potassium channel subunit beta-2 (Rattus norvegicus) (P62483 whole entry, looked up): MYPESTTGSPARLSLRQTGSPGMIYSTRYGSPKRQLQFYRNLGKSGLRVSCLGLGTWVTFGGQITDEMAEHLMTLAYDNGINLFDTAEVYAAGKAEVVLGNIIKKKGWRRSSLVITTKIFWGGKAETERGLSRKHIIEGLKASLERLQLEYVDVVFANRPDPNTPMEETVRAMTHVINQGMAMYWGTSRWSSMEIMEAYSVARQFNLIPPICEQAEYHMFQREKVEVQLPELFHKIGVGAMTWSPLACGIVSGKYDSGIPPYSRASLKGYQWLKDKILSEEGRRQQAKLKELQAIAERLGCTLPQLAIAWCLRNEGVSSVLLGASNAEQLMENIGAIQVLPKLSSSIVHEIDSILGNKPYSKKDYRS
Structure (SMILES),cell count [1],inhibition [1],inhibition of aggregation [2],nuclei count [2] [%],inhibition [3],nuclei count [3] [%],fluorescence slope [4],NADPH fluorescence slope [5],slope [6],inhibition [7],inhibition [8]
COc1ccccc1CNC(=O)C1CCCN(S(=O)(=O)c2cnc[nH]2)C1 (stereo not drawn),443,49.5% (active),27.9% (inactive),87.1,-59.5% (inactive),103,-0.558 (inactive),7.1e-07 (inactive),0.00747 (inactive),-5.95% (inactive),0.0501% (inactive)
N#Cc1nc(-c2ccco2)oc1NCc1ccco1,658,-9.1% (inactive),-10.1% (inactive),120,-12.2% (inactive),98.2,-0.375 (inactive),5.2e-05 (inactive),0.00582 (inactive),-2.68% (inactive),-30.9% (inactive)
CN(C)c1oc(-c2ccccc2Cl)nc1C#N,302,4.3% (inactive),-4.3% (inactive),90.7,6% (inactive),109,-0.433 (inactive),-0.000102 (inactive),0.00458 (inactive),6.71% (inactive),-0.158% (inactive)
O=C(O)c1cc2nc(-c3ccc(F)cc3)cc(C(F)(F)F)n2n1,435,4.9% (inactive),-0.7% (inactive),97.9,26.5% (inactive),110,-0.385 (inactive),-4.1e-05 (inactive),0.00272 (inactive),0.989% (inactive),19.6% (inactive)
Cc1nnc2c3ccccc3c(-c3ccccc3)nn12,481,-4.4% (inactive),-5.8% (inactive),92.4,-3.3% (inactive),108,-0.301 (inactive),-4.7e-05 (inactive),0.00584 (inactive),68% (active),61.1% (active)
COc1ccc(-c2nnc(-c3cccs3)o2)cc1OC,384,-0.2% (inactive),6.2% (inactive),99,67.8% (active),94.7,-0.343 (inactive),3e-05 (inactive),0.00689 (inactive),-76.7% (inactive),-170% (inactive)
COc1ccc(C)cc1S(=O)(=O)N1CCN(S(=O)(=O)c2cc(C)ccc2OC)CC1,427,-0.2% (inactive),-15.7% (inactive),97.4,17.9% (inactive),112,-0.536 (inactive),-3.9e-05 (inactive),0.00449 (inactive),-3.93% (inactive),9.61% (inactive)
CCn1c(=O)c(C(=O)Nc2cccnc2)c(O)c2ccccc21,362,4.1% (inactive),7% (inactive),105,-39.9% (inactive),107,-0.465 (inactive),-4.5e-05 (inactive),0.00569 (inactive),-1.35% (inactive),-9.19% (inactive)
COc1ccc(CNc2oc(-c3ccccc3)nc2C#N)cc1,458,5% (inactive),-12.2% (inactive),99.5,-19.4% (inactive),67.2,-0.523 (inactive),2.8e-05 (inactive),0.00683 (inactive),-29.8% (inactive),-35.1% (inactive)
CCCCOc1ccc(-c2ncc(Cl)cn2)cc1,469,3% (inactive),13.9% (inactive),98.8,-10% (inactive),115,-0.434 (inactive),-6.7e-06 (inactive),0.00373 (inactive),-30% (inactive),-146% (inactive)
Cc1cccc(NC(=O)CCN2CCN(C/C=C/c3ccccc3)CC2)c1,727,4.3% (inactive),4.2% (inactive),98.6,15.3% (inactive),104,-0.511 (inactive),-2.6e-05 (inactive),0.00628 (inactive),13.8% (inactive),6.07% (inactive)
O=C(NCc1cccs1)C1CCN(S(=O)(=O)c2cccs2)CC1,353,4.5% (inactive),0.9% (inactive),99.2,-13.4% (inactive),120,-0.619 (inactive),-1.4e-05 (inactive),0.00617 (inactive),7.22% (inactive),15% (inactive)
CCOc1cc(S(=O)(=O)NCc2ccc3c(c2)OCO3)ccc1F,266,1.8% (inactive),-4.1% (inactive),98.6,-32.5% (inactive),103,-0.407 (inactive),-3.8e-05 (inactive),0.00471 (inactive),15.3% (inactive),9.83% (inactive)
CCCC1(C(=O)OC)NC(c2cc(OC)c(OC)c(OC)c2)C2C(=O)N(CC)C(=O)C21 (stereo not drawn),582,5.5% (inactive),8.1% (inactive),111,-37.6% (inactive),110,-0.48 (inactive),3.3e-05 (inactive),0.0052 (inactive),-10.2% (inactive),2.76% (inactive)
CN(C)c1cc(NC(=O)CN2CCOCC2)c2ccccc2n1,863,1.2% (inactive),6.6% (inactive),101,-75% (inactive),131,-0.549 (inactive),-3.5e-05 (inactive),0.00612 (inactive),9.32% (inactive),46.3% (inactive)
CCOc1cc(C2CC(=O)N3CN(C4CCCCC4)CSC3=C2C#N)ccc1O (stereo not drawn),818,2.3% (inactive),-24.4% (inactive),114,-31.4% (inactive),110,-0.607 (inactive),1.8e-05 (inactive),0.00576 (inactive),11.2% (inactive),19.8% (inactive)
CCOCCCn1c(=S)[nH]c2cc3c(cc2c1=O)OCO3,453,3% (inactive),-8.1% (inactive),92,-12.7% (inactive),103,-0.489 (inactive),-5.9e-05 (inactive),0.00895 (inactive),-16.3% (inactive),-2.74% (inactive)
Cc1ccc2oc(C(=O)Nc3c(C)n(C)n(-c4ccccc4)c3=O)c(C)c2c1,776,-5% (inactive),-1.5% (inactive),109,-37.6% (inactive),108,-0.616 (inactive),-2.7e-05 (inactive),0.00692 (inactive),-5.27% (inactive),7.35% (inactive)
CCCCOC(=O)CN1C(=O)c2ccc(C(=O)OCCCC)cc2C1=O,619,-4.1% (inactive),-4.5% (inactive),36.7,-48.1% (inactive),88.2,-0.486 (inactive),-2.2e-05 (inactive),0.00602 (inactive),-2.49% (inactive),26% (inactive)
O=C(NCC1CCCO1)C1CCC(CNS(=O)(=O)c2ccccc2)CC1 (stereo not drawn),341,8.1% (inactive),-6% (inactive),110,-24.2% (inactive),115,-0.499 (inactive),-4e-05 (inactive),0.00661 (inactive),7.1% (inactive),10.8% (inactive)
COc1ccccc1N1C(=O)CC(Sc2nc(C)cc(C)n2)C1=O (stereo not drawn),613,-8.2% (inactive),15% (inactive),95.3,-30.9% (inactive),90.9,-0.447 (inactive),-9.1e-05 (inactive),0.0075 (inactive),14.5% (inactive),19.3% (inactive)
Cc1ccc2c(C)nc(Nc3nc(CSc4nnnn4-c4ccccc4)cc(=O)[nH]3)nc2c1,352,-3.8% (inactive),-22.3% (inactive),100,-54.7% (inactive),101,-0.6 (inactive),-3.4e-05 (inactive),0.00691 (inactive),8.72% (inactive),-4.56% (inactive)
Cc1cc(C(=O)N2CCN(C/C=C/c3ccccc3)CC2)no1,242,8.7% (inactive),-4.4% (inactive),101,11.3% (inactive),98.6,-0.465 (inactive),1.9e-06 (inactive),0.0056 (inactive),13% (inactive),25.3% (inactive)
COC(=O)CN(c1ccc(OC)cc1)S(=O)(=O)c1ccc(OC)c(OC)c1,669,-4.7% (inactive),-13% (inactive),106,-81.3% (inactive),139,-0.463 (inactive),-0.000101 (inactive),0.00514 (inactive),10.6% (inactive),23.4% (inactive)
CC(=O)Nc1ccc(OCC(O)Cn2nc(C)nc2C)cc1 (stereo not drawn),357,1.5% (inactive),-13.4% (inactive),95.7,-160% (inactive),120,-0.267 (inactive),-1.1e-05 (inactive),0.00761 (inactive),7.41% (inactive),23.2% (inactive)
c1ccc(Cc2nn3c(Cn4cnc5ccccc54)nnc3s2)cc1,415,1.4% (inactive),9.2% (inactive),80.7,-19.6% (inactive),91.6,-0.512 (inactive),-5.6e-05 (inactive),0.00479 (inactive),15.8% (inactive),-2.79% (inactive)
COc1ccc(CN(Cc2cc3cc4c(cc3[nH]c2=O)OCO4)C(=O)NC2CCCCC2)cc1,337,7.6% (inactive),38.7% (inactive),73.1,-75.9% (inactive),99.3,-0.368 (inactive),-5.1e-05 (inactive),0.0053 (inactive),5.31% (inactive),-1.61% (inactive)
Cc1cc(O)c(-c2cc(C(=O)Nc3ccc(S(=O)(=O)N4CCOCC4)cc3)[nH]n2)cc1C,499,5.8% (inactive),-6.9% (inactive),100,-62.7% (inactive),153,-0.584 (inactive),-1.4e-05 (inactive),0.00629 (inactive),-12.1% (inactive),-24.7% (inactive)
